Screens deposited in PubChem by several laboratories.
Most compounds without a hit are left out; they make up all but 1.2% or so of the library.
PLK1 PBD inh: Plk1 polo box domain binding inhibitors, primary screen, biochemical, fluorescence polarization; hit rate 0.13% among 97,000; Serine/threonine-protein kinase PLK1 (Homo sapiens), P53350; AID 693, 2007; inhibition, %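 (tested at about 20 µM)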; Plk1 PBD phosphopeptide binding; in the data active = inhibition above about 34%, passing the limit was not always enough
PLK1 kinase inh: human PLK1 kinase inhibitors, primary screen, biochemical, TR-FRET; recombinant PLK1 kinase, TR-FRET peptide phosphorylation; hit rate 0.53% among 97,000; inhibition, % at 10 µM; Serine/threonine-protein kinase PLK1 (Homo sapiens), P53350;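 active = inhibition of 50% or more in the single-concentration screen; inactive = inhibition below 50%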;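 note: 0% = DMSO max control and 100% = H-89 dihydrochloride min control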
EphB4 antag: EphB4-ephrin-B2 interaction antagonists, primary screen, biochemical, TNYL-RAW peptide probe, fluorescence polarization | inhibition, % at 7 µM | Ephrin type-B receptor 4 (Homo sapiens), P54760 | EphB4 LBD / TNYL-RAW-Alexa532 peptide | hit rate 0.15% among 97,000;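 active = inhibition above the screen-wide mean inhibition plus 3 SD, cut at about 15% in these data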;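 note: 0% = DMSO wells and 100% = excess unlabeled TNYL-RAW peptide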
PTPN22 act: LYP phosphatase activators, primary screen, biochemical, DiFMUP fluorescence, 2 µM; Tyrosine-protein phosphatase non-receptor type 22 (Homo sapiens), Q9Y2R2; recombinant LYP; 0 = plate median, 100 = signal doubled; activation, % at 2 µM; hit rate 0.11% among 96,000; AID 697, 2007;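 active = activation at 2 µM above a set limit, the mean plus 5 SD, cut at about 37% in these data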
Target sequence (Q9Y2R2 whole entry, looked up): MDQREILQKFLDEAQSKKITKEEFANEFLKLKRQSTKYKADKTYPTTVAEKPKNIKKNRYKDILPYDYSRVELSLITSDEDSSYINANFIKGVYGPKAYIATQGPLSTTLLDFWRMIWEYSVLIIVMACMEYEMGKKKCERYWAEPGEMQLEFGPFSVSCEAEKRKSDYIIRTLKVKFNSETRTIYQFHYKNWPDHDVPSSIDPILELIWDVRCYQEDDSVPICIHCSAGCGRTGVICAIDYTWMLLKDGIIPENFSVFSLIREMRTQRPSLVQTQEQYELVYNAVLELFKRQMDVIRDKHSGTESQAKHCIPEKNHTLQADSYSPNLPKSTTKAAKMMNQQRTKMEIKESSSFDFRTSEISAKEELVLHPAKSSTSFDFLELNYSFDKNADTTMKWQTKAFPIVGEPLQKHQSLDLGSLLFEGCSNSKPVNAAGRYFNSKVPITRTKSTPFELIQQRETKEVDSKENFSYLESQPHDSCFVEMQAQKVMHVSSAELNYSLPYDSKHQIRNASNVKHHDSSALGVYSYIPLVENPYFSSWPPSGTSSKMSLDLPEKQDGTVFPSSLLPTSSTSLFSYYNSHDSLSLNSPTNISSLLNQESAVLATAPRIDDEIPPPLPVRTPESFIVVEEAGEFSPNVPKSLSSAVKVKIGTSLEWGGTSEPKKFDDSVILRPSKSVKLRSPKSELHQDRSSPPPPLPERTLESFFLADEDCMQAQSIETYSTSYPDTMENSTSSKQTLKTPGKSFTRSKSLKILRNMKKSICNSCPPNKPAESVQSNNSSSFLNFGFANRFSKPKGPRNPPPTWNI
PTPN22 inh 2: PTPN22 phosphatase inhibitors, primary screen, biochemical, DiFMUP fluorescence, 2 µM; hit rate 0.21% among 96,000; AID 640, 2007; inhibition, % at 2 µM; Tyrosine-protein phosphatase non-receptor type 22 (Homo sapiens), Q9Y2R2; recombinant LYP catalytic domain;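 active = inhibition at 2 µM at or above a set limit, the screen mean plus 3 SD, cut at about 24% in these data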;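 note: 0% = DMSO with enzyme and 100% = enzyme fully blocked by orthovanadate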
* hit, by the source's call; x = not tested or not shown.

SMILES | PLK1 PBD inh | PLK1 kinase inh | EphB4 antag | PTPN22 act | PTPN22 inh 2
Cc1cc(C)nc(-n2nc(C)cc2NC(=O)c2cccc(S(=O)(=O)N3CCOCC3)c2)n1 | -28.4 | -13.4 | -2.1 | 2.5 | -5.2
CCOC(=O)N1CCC(Nc2c(OCC)c(=O)c2=O)CC1 | -1.2 | 69.3* | -6.4 | x | x
Cc1cccc(NC(=O)CN(C)S(=O)(=O)c2ccc(Br)cc2)n1 | -6.9 | -4.9 | 6.2 | -4.9 | 8.1
CCNC(=O)COc1cc(C)c(Cl)c(C)c1 | 11.3 | -7.9 | 0.7 | -25.0 | 24.6*
CCN(CC(=O)NC(=O)NC1CCCCC1)Cc1nc2ccccc2c(=O)[nH]1 | 0.0 | -12.3 | 2.1 | -24.3 | 25.2*
CC(C)(C)c1cc(NCCCn2ccnc2)n2ncc(-c3ccc(Cl)cc3)c2n1 | 14.1 | -14.4 | 9.3 | -35.8 | 37.5*
Cc1cc(N2CCN(c3nc(N4CCOCC4)nc4ccccc34)CC2)c2ccccc2n1 | 2.7 | -7.1 | -3.7 | 39.0* | -40.8
COc1cccc(C(=O)OCc2ccccc2C#N)c1O | -9.7 | -8.2 | 0.1 | -8.2 | 8.6
Cc1n[nH]c(C)c1N=Nc1cc(Cl)ccc1Cl | 13.3 | 53.7* | -5.2 | -9.3 | 13.3
O=C(O)CCC(=O)Nc1ccc(-c2nnc(-c3ccco3)o2)cc1 | 12.3 | 53.5* | -7.2 | x | x
CCCCNC(=O)Nc1cc(C(=O)OC)ccc1Cl | -11.4 | -0.7 | -7.5 | 2.4 | -0.4
COc1ccc(CCn2c(N)c(C(=O)NCc3ccco3)c3nc4ccccc4nc32)cc1OC | -6.8 | -7.4 | 7.2 | -14.5 | 13.5
COc1cccc(C(=O)N/N=C2\SCC(=O)N2Cc2ccc3c(c2)OCO3)c1 | -3.2 | 0.6 | 1.6 | 4.9 | -0.8
Cc1oc(-c2cccs2)nc1CS(=O)CC(=O)NCCCOC(C)C (stereo unspecified) | -1.4 | -0.5 | 0.8 | -8.1 | 5.8
O=C(CSc1nnc2scc(-c3ccccc3)n12)c1ccc2c(c1)OCCO2 | -26.3 | 59.4* | -8.7 | x | x
COc1ccc(N2CC(C(=O)Nc3ncccc3C)CC2=O)cc1 (stereo unspecified) | -5.7 | -15.7 | 2.6 | -0.9 | -3.4
Cc1ccc(NC(=O)C2CCCN2S(=O)(=O)c2ccc3c(c2)CCC(=O)N3)cc1Cl (stereo unspecified) | -22.3 | 66.6* | -2.0 | x | x
COCCNC(=O)CS(=O)(=O)Cc1nc(-c2ccc(C)cc2)oc1C | 15.7 | 67.0* | 0.1 | x | x
CCCSC(=O)N(CC)CC(=O)Nc1c(CC)cccc1CC | -23.4 | -18.7 | 1.1 | -11.9 | 12.5
CS(=O)(=O)Cc1nc2ccccc2oc1=O | 1.3 | -7.2 | 11.6 | -2.0 | 1.4
CCCOc1ccc(C2c3c(oc4ccccc4c3=O)C(=O)N2CCCN2CCOCC2)cc1 (stereo unspecified) | -11.8 | -18.6 | 2.8 | -4.5 | 2.1
CN(C)CCN(Cc1ccccc1)c1nccc(N(C)C)c1C#N | -10.1 | -10.7 | -3.0 | -8.7 | 10.6
Cc1cccc(OCc2nc(C#N)c(N3CC(C)CC(C)C3)o2)c1 (stereo unspecified) | 8.9 | 60.7* | 1.0 | x | x
N#Cc1c(NC(=O)c2ccc(Cn3cc(Br)cn3)o2)sc2c1CCCCC2 | -4.0 | -11.5 | 3.8 | -3.9 | 5.2
Cc1oc(-c2ccccc2F)nc1CS(=O)CC(=O)NCc1cccs1 (stereo unspecified) | -5.5 | 62.2* | 1.5 | x | x
SMILES | PLK1 PBD inh | PLK1 kinase inh | EphB4 antag | PTPN22 act | PTPN22 inh 2
CN(C)c1nccc(Nc2ccccc2)c1C#N | -13.8 | -2.9 | 15.7* | 4.9 | -4.4
N=c1n(CCN2CCCCC2)c2ccccc2n1CC(O)c1ccc(Cl)c(Cl)c1 (stereo unspecified) | -12.8 | 62.7* | -3.9 | -3.7 | -0.4
CC(C)C(C(=O)O)N1C(=O)/C(=C/C=C/c2ccco2)SC1=S (stereo unspecified) | -7.5 | -25.1 | 4.5 | -25.1 | 29.1*
CC1CCN(CCC(=O)Nc2ccc3c(c2)CCC3)CC1 | -3.2 | -11.2 | 1.7 | 4.1 | -5.5
O=S(=O)(NC1CC1)c1ccc(S(=O)(=O)N2CCN3CCCC3C2)cc1 (stereo unspecified) | -0.3 | 52.8* | 3.1 | -11.3 | 10.0
CCOC(=O)c1ccc(NC(=S)NCC(O)c2ccccc2)cc1 (stereo unspecified) | -16.3 | -2.2 | 16.9* | -6.3 | 9.8
COCCn1c(SCC(=O)NCc2ccc3c(c2)OCO3)nnc1-c1c[nH]c2ccccc12 | -4.1 | 63.2* | -7.7 | x | x
NC(=O)c1cccn1Cc1cccc(Cl)c1 | 4.0 | -6.6 | 0.3 | 4.0 | -5.3
CCCOc1ccc2c(=O)c(-c3cc(C(=O)OC)oc3C)c(C)oc2c1 | -19.8 | -3.1 | 3.5 | 7.6 | -2.1
